Bioassay records from PubChem BioAssay.
Hits are enriched below; roughly 4.8% of the tested compounds scored in any of these assays.
S2 tox = reduces viability in counter-screen for ATXN expression inhibitors. S2 cells (HEK-293 line with an ATXN2-luciferase reporter) viability, CellTiter-Fluor protease fluorescence, 24 h. hit rate 0.49% among 400,000. Potency, µM (doses to about 56.7 µM), most hits filed as cytotoxic. AID 651635; further: potency means the concentration at half of the fitted maximal effect; nearly all actives have a fitted effect of over 40% in size
USP1-UAF1 inh = blocks the human USP1/UAF1 deubiquitinase complex; O94782; recombinant USP1/UAF1, Ub-Rhodamine cleavage fluorescence; Potency, µM (doses to about 57.1 µM), for inactives: at the top dose activity change, negative = inhibition, actives largely listed as inhibitors; hit rate 0.23% among 390,000; AID 743255; further: potency means the concentration at half of the fitted maximal effect; on the % scale 0 is the no-effect control and ±100 the full control effect; nearly all actives have a fitted effect of over 60% in size
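Step one: compound is pinned into 1nM USP1/UAF1 in HEPES pH 7.8 buffer with TCEP. Step two: 15 min room-temperature incubation. Step three: Ub-Rho (150nM final) starts cleavage, tracked by fluorescence over six one-minute reads.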
USP2a block = blocks human ubiquitin-specific protease USP2a; USP2 core, Ub-CHOP2 coupled fluorogenic reporter, 485/531; hit rate 0.01% among 330,000; AID 463254; Potency, µM (series often up to 38.3 µM), for the others: at the top dose activity change, negative = inhibition, hits mostly inhibitors; O75604;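 further: potency means the concentration at half of the fitted maximal effect; plate controls were DMSO wells for no effect and full inhibition by NEM control for full effect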
Target sequence (O75604 whole entry, looked up): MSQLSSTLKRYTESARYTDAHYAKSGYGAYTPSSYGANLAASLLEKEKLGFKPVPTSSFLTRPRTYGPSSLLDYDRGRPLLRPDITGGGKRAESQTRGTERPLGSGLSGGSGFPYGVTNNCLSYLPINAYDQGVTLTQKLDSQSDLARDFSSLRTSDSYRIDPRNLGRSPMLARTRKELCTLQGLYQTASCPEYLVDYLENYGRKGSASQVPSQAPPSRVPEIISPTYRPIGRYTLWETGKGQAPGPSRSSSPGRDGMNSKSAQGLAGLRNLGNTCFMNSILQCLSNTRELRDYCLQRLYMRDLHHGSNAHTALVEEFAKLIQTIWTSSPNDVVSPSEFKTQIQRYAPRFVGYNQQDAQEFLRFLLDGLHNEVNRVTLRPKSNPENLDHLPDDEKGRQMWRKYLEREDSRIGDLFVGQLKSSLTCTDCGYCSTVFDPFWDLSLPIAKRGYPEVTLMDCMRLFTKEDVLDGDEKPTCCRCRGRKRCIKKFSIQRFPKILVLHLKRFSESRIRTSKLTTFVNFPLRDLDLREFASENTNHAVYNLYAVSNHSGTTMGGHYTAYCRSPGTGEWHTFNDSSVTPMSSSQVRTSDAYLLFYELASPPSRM
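Deubiquitinase activity read as fluorescence (485/531 nm) after Ub-CHOP2 cleavage activates the enterokinase reporter on its substrate; USP2 core 10nM, Ub-CHOP2 and substrate 25nM each, 30min compound preincubation then 60min RT; data normalized to NEM, curves fitted.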
ATXN2 expr inh = ATXN2 expression inhibition. HEK-293 ATXN2-luciferase reporter, luminescence, 24 h. AID 1745845. hit rate 0.72% among 360,000. Potency, µM (titrated, usually from 57 µM), for inactives: at the highest dose activity change, negative = inhibition, most hits filed as inhibitors; further: potency means the concentration at half of the fitted maximal effect; on the % scale 0 is the no-effect control and ±100 the full control effect; nearly all actives have a fitted effect of over 55% in size
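qHTS (up to 57 uM final) was run with 24 h compound exposure of reporter cells at 37 °C. Each well was multiplexed: SteadyGlo luminescence measured ATXN2-luciferase expression after a fluorogenic Gly-Phe-AFC viability readout (25 uM final).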
IL1B secr inh = inhibitors of inflammasome signaling (IL-1 beta secretion) | THP-1 LPS/ATP IL-1B secretion, AlphaLISA, 16 h; hits give low values | activity change, % at 57.5 µM | hit rate 4.7% among 360,000; in the data active means activity change below about -50%; inconclusive means mostly about -30% to -49%; further: on the % scale 0 is the no-effect control and ±100 the full control effect
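THP-1 cells pretreated 1 hr with compounds (up to 57.5 uM final), then stimulated with LPS (250 ng/mL final) plus ATP (1.25 mM final); secreted IL-1B measured by AlphaLISA after 16 hr, decreased signal indicating inhibition.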
* hit, by the source's call; i = inactive; u = inconclusive; x = not tested or not shown; [ ] = remark or other dose. Unless noted, the call rests on the fitted dose curve; in most records, active means well fitted curve in the direction sought with a large enough effect; inconclusive means small, poorly fitted or top-dose-only effect, or another doubt; inactive means no such curve, though single readings can be large; an effect the other way counts as inactive or inconclusive.

SMILES | S2 tox | USP1-UAF1 inh | USP2a block | ATXN2 expr inh | IL1B secr inh
COc1cc(=O)n2c(c1C(=O)N(C)Cc1nonc1C)CCN(C(=O)c1cc(C)ccc1C)CC2 | i | x | x | x | x
COC(=O)c1c(NC(=O)Cc2ccccc2)sc(C)c1C | u | 2% | 2% | 8% | -12
COc1ccccc1Nc1cc(C)nc(Nc2ccccc2OC)n1 | u | -22% | -1% | -4% | -14
Cc1ccc(C(NC(=O)CN2C(=O)NC3(CCCC3)C2=O)c2ccccc2)cc1 (stereo not drawn) | i | -16% | -1% | x | -11
O=C(Nc1ccc(-c2cn3ccccc3n2)cc1)c1cccs1 | i | -22% | 2% | u | -93*
CCN(CC)c1ccc(/C=N/NC(=O)CCC(=O)NCc2ccccc2)c(O)c1 | i | -3% | 0% | 3.5µM* | 48
CCOc1ccc(CCN2C(=O)C(=O)N([C@@H](Cc3ccccc3)CN3CCC[C@H]3CN3C(=O)C(=O)NC[C@@H]3Cc3ccccc3)C[C@@H]2Cc2ccccc2)cc1 | 28µM* | x | x | u | u
O=C(Nc1ccccc1Oc1cccnc1)C1CCCN(C/C=C/c2ccc(F)cc2)C1 (stereo not drawn) | u | -21% | 5% | -15% | -59*
Cc1ccc2c(c1)[C@H]1[C@H](CO2)[C@H](c2ccccc2)[C@]2(C)C(=O)Nc3ccc(Cl)cc3C(=O)N12 | i | -12% | -1% | 1% | u
CCOc1cc(CNC2CCCC2)ccc1OCc1ccccc1Cl | u | -12% | 0% | x | -89*
CN(CC(=O)NCC(=O)Nc1ccc(F)cc1)CC(=O)Nc1ccc(Cl)c(C(F)(F)F)c1 | i | -3% | x | -15% | -72*
Cc1cccc(NC(=O)c2cc(S(=O)(=O)N3CCc4ccccc43)cn2C)c1C | i | 3% | 2% | -2% | 0
Cc1nc(N2CCC(C)CC2)c2c(C)c(C(=O)Nc3ccc(C(F)(F)F)cc3)sc2n1 | i | u | 3% | -7%[11.3 µM] | -84*
Cc1ccc(-c2nc3ccccn3c2C=O)cc1 | i | -13% | -4% | x | 9
COc1ccc(OCCOC(=O)CNC(=O)c2ccc(Cl)cc2Cl)cc1 | i | -17% | -1% | -4% | 8
CC(=O)Nc1ccc(N2C(=O)c3cccc4c(O)ccc(c34)C2=O)cc1 | x | 28µM* | u | x | 13
C=C(c1ccc(O)cc1)c1ccc(O)cc1 | i | -2% | -1% | 6% | -59*
NCCC[C@H](N)C(=O)O | i | x | x | x | x
Cc1ccc(C)c(NC(=O)COC(=O)CC2CC3CCC2C3)c1 (stereo not drawn) | i | -5% | 5% | -3% | 9
COc1ccc(NC(=O)c2nc3nc(C)cc(C(F)F)n3n2)c(C)c1 | i | -8% | x | 1% | x
Cc1cc(C)cc(OCC(=O)Nc2ccc(F)cc2)c1 | i | -4% | 0% | 13% | -52*
Cc1ccc(Cl)cc1N1CCN(C(=O)c2noc(C(C)C)c2[N+](=O)[O-])CC1 | i | -15% | -7% | -18% | -81*
Cc1cccc(N(C)C(=S)Oc2ccc3c(c2)C2CCC3C2)c1 (stereo not drawn) | i | x | x | 8% | x
Cc1nc(Nc2cnc(/C=C/c3cc(C(=O)Nc4cccc(C(F)(F)F)c4)ccc3C)cn2)cc(N2CCNCC2)n1 | i | u | -3% | 16µM* | -97*
COc1ccc(-c2c[n+](CC(=O)N3c4ccccc4Sc4ccccc43)c3n2CCC3)cc1 | i | -4% | 2% | -32% | -62*
SMILES | S2 tox | USP1-UAF1 inh | USP2a block | ATXN2 expr inh | IL1B secr inh
O=C(Nc1csc([N+](=O)[O-])c1)Nc1ccccc1Cl | u | -14% | 1% | u | -98*
O=C(/C=C/c1ccccc1)c1ccc2c(c1)OCO2 | i | -19% | 0% | x | -7
Cc1oc(-c2ccccc2NC(=O)C2CCCO2)nc1CNC(=O)c1cc(Cl)ccc1F (stereo not drawn) | i | x | x | x | x
O=C(CO)N1CCC(c2[nH]nc(-c3ccc(Cl)cc3)c2-c2ccncn2)CC1 | x | x | x | -14% | x
CCC(=O)OCc1cc(=O)oc2ccc3ccccc3c12 | i | -14% | 0% | -10% | -13
Cc1ccc(C(=O)c2c3ccc([N+](=O)[O-])cc3[n+]([O-])n2CCCN)cc1 | u | u | 0% | 0% | -21
O=C(CNc1ccc(C(F)(F)F)cc1)Nc1cccc(S(=O)(=O)N2CCCCC2)c1 | u | u | x | x | -59*
Cc1cc(C)n2nc(SC(C)C(=O)N3CCCC3)nc2n1 (stereo not drawn) | i | -1% | -1% | -9% | -2
O=C(c1ccc(C(=O)N2CCCc3ccccc32)s1)N1CCCc2ccccc21 | u | -17% | 1% | -9% | -52*
Cn1nccc1C(=O)OCC(=O)Nc1cccc(Cl)c1 | i | -13% | 3% | -3% | -10
CCn1c(=N)n(CC(=O)c2ccc(Br)s2)c2ccccc21 | u | -22% | -3% | -21% | 0
CC1(C)CC(O)CC(C)(C)N1[O] | x | x | x | 17% | x
Cc1ccc(-c2cnc3cccnn23)cc1F | i | x | x | 55% | 11
CCOC(=O)c1c2c(n(Cc3ccccc3)c1C)C(=O)C(=O)c1ccccc1-2 | 15µM* | 2.5µM* | x | 19µM* | -100*
COc1ccc(NC(=O)C(=O)NCC2CCCN2S(=O)(=O)c2cc(C)ccc2C)cc1 (stereo not drawn) | u | -12% | -3% | -18% | -3
CCOc1ccc(CNC(=O)c2cnc3sc(N4CCCCCC4)nn3c2=O)cc1OC | x | -26% | x | x | x
CC(C)CN1CCN(C(=O)COC(=O)c2ccc(S(C)(=O)=O)c([N+](=O)[O-])c2)CC1 | 32µM* | x | x | -27% | x
CCOC(=O)c1ccc(N2CCN(c3ccccc3F)CC2)c(NC(=O)Nc2cccc(OC)c2)c1 | i | -11% | 0% | -7% | -3
Cc1ccc2nc(C3CCCCC3)c(Cc3ccccc3)n2c1 | 13µM* | x | x | u | -14
Cc1cccc(OCCCCCn2ccnc2)c1C | i | -21% | 2% | -23% | -6
CSc1nc(N)nc2c1ncn2CC(=O)N[C@H](C)c1cccc2ccccc12 | i | -21% | 1% | -3% | 17
CN(C)S(=O)(=O)c1cccc(NC(=O)c2cccc(NS(=O)(=O)c3ccccc3)c2)c1 | i | -16% | 5% | -21% | -60*
O=C(/C=C/c1ccc(Cl)cc1)NCCSc1ccccc1 | i | -12% | 2% | 0% | -8
